Assay results taken from the supplement of paper PMC6411743.
± gives the standard deviation of the averaged measurements. The full data set covers some 6,200 targets. This sample favours those with the largest changes.

Compound: Nc1ncnc2c1ncn2[C@@H]1O[C@H](COP(=O)(O)OP(=O)(O)NP(=O)(O)O)[C@@H](O)[C@H]1O [adenylyl imidodiphosphate]
Assay: NP40-soluble protein abundance relative to vehicle (solubility fold change) (ratio); higher = more soluble protein in presence of AMP-PNP
Procedure, shortened: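 Data come from three independent experiments in which Dounce-homogenised Jurkat crude lysate was treated at eight concentrations from 0.1 to 10 mM. Treatment ran 10 min at room temperature and then 3 min at 37 °C, after which 0.8% NP40 and benzonase were added for 60 min at 4 °C before ultracentrifugation. The supernatant underwent TMT labelling and LC-MS/MS, and vsn-normalised intensities were expressed as fold change against the detergent-processed vehicle in each replicate.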

UniProt Q92576, sequence (Q92576 whole entry): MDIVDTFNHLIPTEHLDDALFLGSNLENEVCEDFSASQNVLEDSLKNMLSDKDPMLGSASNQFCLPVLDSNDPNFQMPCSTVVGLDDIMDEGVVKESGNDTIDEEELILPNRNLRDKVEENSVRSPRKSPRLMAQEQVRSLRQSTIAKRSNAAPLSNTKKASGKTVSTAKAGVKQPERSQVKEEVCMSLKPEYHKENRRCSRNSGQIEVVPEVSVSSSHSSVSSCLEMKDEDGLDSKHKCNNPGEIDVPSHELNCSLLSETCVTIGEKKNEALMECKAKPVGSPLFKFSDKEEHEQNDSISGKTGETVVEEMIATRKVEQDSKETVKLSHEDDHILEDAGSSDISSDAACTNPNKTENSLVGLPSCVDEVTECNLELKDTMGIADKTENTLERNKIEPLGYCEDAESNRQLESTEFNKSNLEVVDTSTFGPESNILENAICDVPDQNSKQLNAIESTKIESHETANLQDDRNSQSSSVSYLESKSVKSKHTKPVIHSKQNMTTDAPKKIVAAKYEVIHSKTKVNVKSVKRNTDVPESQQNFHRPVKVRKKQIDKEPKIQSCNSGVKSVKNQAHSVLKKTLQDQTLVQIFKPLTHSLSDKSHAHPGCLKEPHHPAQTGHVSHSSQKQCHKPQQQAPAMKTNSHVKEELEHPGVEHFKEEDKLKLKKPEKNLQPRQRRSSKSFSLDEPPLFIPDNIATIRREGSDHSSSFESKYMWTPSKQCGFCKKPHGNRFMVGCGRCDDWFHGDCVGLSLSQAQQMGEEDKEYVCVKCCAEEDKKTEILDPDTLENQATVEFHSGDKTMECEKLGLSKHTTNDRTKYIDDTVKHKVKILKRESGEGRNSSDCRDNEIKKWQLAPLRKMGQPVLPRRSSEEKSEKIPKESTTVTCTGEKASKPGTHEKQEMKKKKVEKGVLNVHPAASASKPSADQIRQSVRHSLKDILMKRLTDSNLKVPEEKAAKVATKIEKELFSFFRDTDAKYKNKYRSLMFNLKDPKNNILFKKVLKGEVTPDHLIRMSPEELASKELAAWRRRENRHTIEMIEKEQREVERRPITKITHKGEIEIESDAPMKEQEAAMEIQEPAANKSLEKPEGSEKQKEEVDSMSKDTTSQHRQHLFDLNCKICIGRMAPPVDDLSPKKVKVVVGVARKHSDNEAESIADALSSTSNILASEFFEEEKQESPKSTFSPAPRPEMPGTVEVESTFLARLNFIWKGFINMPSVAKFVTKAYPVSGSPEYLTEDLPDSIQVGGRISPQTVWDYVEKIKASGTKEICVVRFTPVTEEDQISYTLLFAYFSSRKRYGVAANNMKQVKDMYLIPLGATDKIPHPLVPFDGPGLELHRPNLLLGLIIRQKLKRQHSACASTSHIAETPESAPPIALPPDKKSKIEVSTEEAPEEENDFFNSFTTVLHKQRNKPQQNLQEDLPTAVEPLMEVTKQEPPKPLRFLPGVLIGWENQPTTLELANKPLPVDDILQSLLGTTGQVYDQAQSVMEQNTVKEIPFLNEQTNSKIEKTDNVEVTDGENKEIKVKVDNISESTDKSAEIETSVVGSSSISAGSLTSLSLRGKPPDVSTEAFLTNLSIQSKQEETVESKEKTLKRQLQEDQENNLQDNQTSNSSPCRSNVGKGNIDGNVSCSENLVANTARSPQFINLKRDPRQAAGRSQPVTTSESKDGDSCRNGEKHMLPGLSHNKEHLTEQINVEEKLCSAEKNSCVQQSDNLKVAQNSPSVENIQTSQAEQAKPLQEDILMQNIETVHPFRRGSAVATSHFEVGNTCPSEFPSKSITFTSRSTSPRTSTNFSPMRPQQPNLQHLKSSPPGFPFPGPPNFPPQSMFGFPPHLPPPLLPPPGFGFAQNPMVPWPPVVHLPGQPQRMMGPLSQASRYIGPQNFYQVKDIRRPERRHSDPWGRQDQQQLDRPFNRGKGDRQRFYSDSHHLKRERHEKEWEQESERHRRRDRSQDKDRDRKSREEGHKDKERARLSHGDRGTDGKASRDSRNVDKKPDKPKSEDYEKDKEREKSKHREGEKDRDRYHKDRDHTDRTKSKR
UniProt Q16666, sequence (Q16666 whole entry): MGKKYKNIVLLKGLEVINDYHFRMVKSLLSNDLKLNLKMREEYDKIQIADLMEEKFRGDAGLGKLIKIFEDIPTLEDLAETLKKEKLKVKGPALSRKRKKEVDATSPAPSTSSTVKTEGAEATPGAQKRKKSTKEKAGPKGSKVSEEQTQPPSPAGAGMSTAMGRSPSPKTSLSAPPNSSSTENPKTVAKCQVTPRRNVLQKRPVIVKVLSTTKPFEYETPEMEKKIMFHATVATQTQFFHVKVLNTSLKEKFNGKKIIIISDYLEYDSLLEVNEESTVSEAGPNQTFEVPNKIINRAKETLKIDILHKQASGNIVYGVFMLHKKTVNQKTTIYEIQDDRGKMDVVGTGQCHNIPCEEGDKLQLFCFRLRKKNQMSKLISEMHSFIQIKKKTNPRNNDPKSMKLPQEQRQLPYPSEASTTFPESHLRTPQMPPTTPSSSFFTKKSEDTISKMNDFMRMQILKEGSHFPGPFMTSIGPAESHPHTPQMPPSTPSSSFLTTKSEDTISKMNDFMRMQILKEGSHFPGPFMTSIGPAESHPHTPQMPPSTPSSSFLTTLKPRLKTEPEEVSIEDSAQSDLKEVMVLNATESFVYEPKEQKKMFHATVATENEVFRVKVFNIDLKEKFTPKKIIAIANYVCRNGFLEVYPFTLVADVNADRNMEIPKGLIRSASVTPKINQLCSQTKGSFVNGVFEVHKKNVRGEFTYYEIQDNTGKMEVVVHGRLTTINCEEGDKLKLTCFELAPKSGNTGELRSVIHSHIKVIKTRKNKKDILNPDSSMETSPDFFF
UniProt Q14146, sequence (Q14146 whole entry): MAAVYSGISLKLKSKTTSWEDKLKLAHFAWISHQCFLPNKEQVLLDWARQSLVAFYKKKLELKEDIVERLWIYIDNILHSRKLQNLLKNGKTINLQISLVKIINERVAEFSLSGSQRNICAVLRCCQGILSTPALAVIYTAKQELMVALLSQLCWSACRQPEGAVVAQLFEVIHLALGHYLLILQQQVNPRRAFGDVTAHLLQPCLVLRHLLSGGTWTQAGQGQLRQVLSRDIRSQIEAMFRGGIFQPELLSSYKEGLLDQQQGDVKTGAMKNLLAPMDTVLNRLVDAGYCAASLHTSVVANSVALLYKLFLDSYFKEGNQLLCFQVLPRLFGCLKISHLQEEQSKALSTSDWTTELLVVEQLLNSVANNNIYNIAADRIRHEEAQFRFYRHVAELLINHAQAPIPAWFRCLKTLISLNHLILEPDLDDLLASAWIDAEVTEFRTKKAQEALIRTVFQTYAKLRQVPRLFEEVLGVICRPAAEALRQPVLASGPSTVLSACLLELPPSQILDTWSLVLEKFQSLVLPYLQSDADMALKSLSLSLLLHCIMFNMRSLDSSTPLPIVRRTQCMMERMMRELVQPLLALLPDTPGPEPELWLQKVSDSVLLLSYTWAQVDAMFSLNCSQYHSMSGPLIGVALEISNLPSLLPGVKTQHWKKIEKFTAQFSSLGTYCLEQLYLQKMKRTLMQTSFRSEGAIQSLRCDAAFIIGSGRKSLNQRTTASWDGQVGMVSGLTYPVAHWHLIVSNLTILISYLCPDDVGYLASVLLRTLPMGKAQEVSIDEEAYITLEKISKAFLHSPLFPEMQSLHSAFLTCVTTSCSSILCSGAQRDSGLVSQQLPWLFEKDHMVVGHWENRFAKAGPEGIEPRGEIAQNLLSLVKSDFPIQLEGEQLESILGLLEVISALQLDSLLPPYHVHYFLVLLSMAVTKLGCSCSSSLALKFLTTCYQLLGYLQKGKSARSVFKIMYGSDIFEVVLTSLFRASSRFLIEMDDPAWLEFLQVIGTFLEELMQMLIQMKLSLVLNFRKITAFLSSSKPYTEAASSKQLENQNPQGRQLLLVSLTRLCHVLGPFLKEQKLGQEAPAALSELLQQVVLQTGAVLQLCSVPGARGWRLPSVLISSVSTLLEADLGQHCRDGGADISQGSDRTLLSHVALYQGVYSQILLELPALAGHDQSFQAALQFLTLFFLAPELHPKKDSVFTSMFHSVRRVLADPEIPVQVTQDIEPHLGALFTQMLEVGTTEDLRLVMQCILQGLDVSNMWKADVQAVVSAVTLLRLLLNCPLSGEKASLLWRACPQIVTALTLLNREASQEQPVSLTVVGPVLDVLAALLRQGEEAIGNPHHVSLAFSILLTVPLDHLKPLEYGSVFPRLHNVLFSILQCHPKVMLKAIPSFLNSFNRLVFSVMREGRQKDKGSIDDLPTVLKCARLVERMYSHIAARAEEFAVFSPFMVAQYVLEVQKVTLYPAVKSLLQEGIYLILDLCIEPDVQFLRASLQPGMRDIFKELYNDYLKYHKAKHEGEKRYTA
UniProt Q6P1L5, sequence (Q6P1L5 whole entry): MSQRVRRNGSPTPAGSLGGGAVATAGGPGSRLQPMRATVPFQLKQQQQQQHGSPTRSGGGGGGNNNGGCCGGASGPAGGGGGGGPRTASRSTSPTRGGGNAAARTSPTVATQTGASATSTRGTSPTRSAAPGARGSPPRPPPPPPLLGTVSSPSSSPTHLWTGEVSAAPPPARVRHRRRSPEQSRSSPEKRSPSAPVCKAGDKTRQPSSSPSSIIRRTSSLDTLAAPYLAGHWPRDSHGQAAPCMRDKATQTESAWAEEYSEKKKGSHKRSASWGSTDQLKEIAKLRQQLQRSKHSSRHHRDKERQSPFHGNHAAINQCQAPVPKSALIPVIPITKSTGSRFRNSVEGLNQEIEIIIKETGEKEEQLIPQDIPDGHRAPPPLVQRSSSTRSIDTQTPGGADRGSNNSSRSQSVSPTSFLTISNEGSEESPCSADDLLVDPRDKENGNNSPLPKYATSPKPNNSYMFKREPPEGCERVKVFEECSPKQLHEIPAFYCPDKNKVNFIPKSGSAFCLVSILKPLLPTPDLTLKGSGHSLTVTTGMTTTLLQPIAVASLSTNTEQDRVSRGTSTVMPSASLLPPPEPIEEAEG
UniProt Q8N5M4, sequence (Q8N5M4 whole entry, one chain of several): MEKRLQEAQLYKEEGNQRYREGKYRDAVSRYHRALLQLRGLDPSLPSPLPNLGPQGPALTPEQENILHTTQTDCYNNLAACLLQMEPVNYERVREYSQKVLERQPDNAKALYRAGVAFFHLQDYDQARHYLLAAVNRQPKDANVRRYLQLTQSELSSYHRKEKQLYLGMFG

Target	NP40-soluble protein abundance (concentration: 1mM)	NP40-soluble protein abundance (concentration: 2mM)	NP40-soluble protein abundance (concentration: 4mM)	NP40-soluble protein abundance (concentration: 6mM)	NP40-soluble protein abundance (concentration: 8mM)	NP40-soluble protein abundance (concentration: 10mM)
UniProt Q6UXH1|Q6UXH1-4|Q6UXH1-5|Q6UXH1-6	1.01 ± 0.032	1.07 ± 0.056	1.01 ± 0.029	0.964 ± 0.019	0.956 ± 0.045	1.01 ± 0.029
UniProt Q86Y56	0.976 ± 0.045	0.931 ± 0.038	0.977 ± 0.037	1.01 ± 0.022	0.997 ± 0.055	0.991 ± 0.04
UniProt Q15084|Q15084-2|Q15084-3|Q15084-4|Q15084-5	0.949 ± 0.019	0.989 ± 0.021	0.9386 ± 0.0066	0.951 ± 0.032	0.92 ± 0.022	0.94 ± 0.047
UniProt Q7Z2K8|Q7Z2K8-2	0.958 ± 0.012	0.913 ± 0.023	1.12 ± 0.049	1.1 ± 0.038	0.932 ± 0.057	0.932 ± 0.031
UniProt Q6UN15|Q6UN15-3	1.03 ± 0.024	1.11 ± 0.062	1.059 ± 0.0078	1.07 ± 0.053	1.08 ± 0.034	1.15 ± 0.064
UniProt Q8NHM5|Q8NHM5-2|Q8NHM5-3|Q8NHM5-4	1.02 ± 0.024	1.034 ± 0.0075	1.04 ± 0.054	1.04 ± 0.04	1.01 ± 0.021	1.04 ± 0.034
FAM117B (UniProt Q6P1L5)	0.99 ± 0.022	1.07 ± 0.04	1.01 ± 0.025	1.005 ± 0.01	0.9688 ± 0.0059	1.01 ± 0.022
URB2 (UniProt Q14146)	0.971 ± 0.018	0.9722 ± 0.0054	0.988 ± 0.013	1.05 ± 0.018	1.07 ± 0.023	1.1 ± 0.055
UniProt Q86VP1-2|Q86VP1-4|B8ZZD4	0.977 ± 0.039	1.01 ± 0.026	0.963 ± 0.024	0.935 ± 0.038	0.925 ± 0.033	0.936 ± 0.031
UniProt Q71F23	1.05 ± 0.028	1.07 ± 0.034	1.03 ± 0.016	1.02 ± 0.039	1.07 ± 0.013	1.08 ± 0.0087
SYAP1 (UniProt Q96A49)	1 ± 0.046	1.06 ± 0.077	0.952 ± 0.072	0.94 ± 0.021	0.94 ± 0.039	0.918 ± 0.08
TGFBRAP1 (UniProt Q8WUH2)	0.96 ± 0.042	0.89 ± 0.093	0.93 ± 0.048	0.895 ± 0.064	0.916 ± 0.047	0.889 ± 0.052
UniProt Q92793|Q92793-2	1.05 ± 0.037	1.05 ± 0.028	1.01 ± 0.035	1.01 ± 0.04	1.02 ± 0.015	1.05 ± 0.02
UniProt Q13362-2|Q13362-3|Q13362-4	0.982 ± 0.017	1.04 ± 0.036	0.989 ± 0.018	0.976 ± 0.036	0.948 ± 0.018	0.966 ± 0.043
NSDHL (UniProt Q15738)	0.968 ± 0.04	0.892 ± 0.058	0.93 ± 0.022	0.953 ± 0.045	0.964 ± 0.036	0.923 ± 0.028
GATAD2B (UniProt Q8WXI9)	1.01 ± 0.014	1.06 ± 0.046	1.024 ± 0.0076	1.01 ± 0.049	0.994 ± 0.035	1.02 ± 0.03
GALNT6 (UniProt Q8NCL4)	1.005 ± 0.0084	0.9987 ± 0.0047	0.967 ± 0.011	1 ± 0.024	0.9866 ± 0.0025	1 ± 0.015
UniProt Q8N4N3|Q8N4N3-2	1 ± 0.013	0.996 ± 0.019	0.981 ± 0.027	0.96 ± 0.019	0.981 ± 0.027	0.959 ± 0.017
UniProt Q8NDV3-2|Q8NDV3-3	0.953 ± 0.039	0.942 ± 0.011	0.928 ± 0.015	0.977 ± 0.0022	0.945 ± 0.025	0.944 ± 0.033
UniProt Q16666|Q16666-2	1.06 ± 0.052	1.11 ± 0.023	1.22 ± 0.069	1.43 ± 0.14	1.49 ± 0.14	1.53 ± 0.19
PYCR2 (UniProt Q96C36)	0.98 ± 0.028	1.01 ± 0.051	0.997 ± 0.013	1.01 ± 0.011	0.9755 ± 0.0097	1 ± 0.032
UniProt Q92576|Q92576-2	1.046 ± 0.0099	1.09 ± 0.048	1.08 ± 0.008	1.08 ± 0.07	1.09 ± 0.04	1.11 ± 0.046
EXOSC6 (UniProt Q5RKV6)	1.04 ± 0.032	1.03 ± 0.041	1.08 ± 0.018	1.12 ± 0.036	1.14 ± 0.052	1.14 ± 0.074
UniProt Q7L5N7|A0A087X0A3|Q7L5N7-2	0.987 ± 0.031	0.966 ± 0.051	0.979 ± 0.037	0.99 ± 0.035	0.985 ± 0.028	1.01 ± 0.036
UniProt Q92614|Q92614-2|Q92614-4	1.02 ± 0.025	1.05 ± 0.026	1.01 ± 0.014	0.984 ± 0.045	0.955 ± 0.026	0.971 ± 0.042
THOC2 (UniProt Q8NI27)	1.36 ± 0.16	1.46 ± 0.2	1.63 ± 0.29	1.87 ± 0.53	2.02 ± 0.6	2.15 ± 0.77
UniProt Q8N5M4|E9PKV8	0.932 ± 0.054	0.94 ± 0.03	0.91 ± 0.032	0.984 ± 0.064	0.961 ± 0.055	0.938 ± 0.071
FAM91A1 (UniProt Q658Y4)	0.958 ± 0.033	0.915 ± 0.068	0.961 ± 0.031	0.99 ± 0.041	1.01 ± 0.034	0.975 ± 0.054
UniProt Q8N3X1|Q8N3X1-2	1.04 ± 0.042	1.12 ± 0.093	1.21 ± 0.11	1.45 ± 0.15	1.49 ± 0.17	1.58 ± 0.24
UniProt Q7Z7K6|Q7Z7K6-3	1.08 ± 0.068	1.153 ± 0.0086	1.3 ± 0.087	1.51 ± 0.12	1.72 ± 0.052	2.1 ± 0.13
